From PubChem
Compounds with a hit are over-represented: about 2.4% of the library has one in this group of screens.
NOD2 RIPK2 PPI: blocks binding of human NOD2 to RIPK2. CHO BLA complementation NOD2-RIPK2, CCF4 ratio. actives 0.38% (n = 360,000). O43353. inhibition, % at 4.98 µM; in the data active = inhibition above about 21%
HTR2A ag: activates the mouse 5-HT2A serotonin receptor | AID 624169 | actives 0.66% (n = 360,000) | P35363 | CHO-K1 mHTR2A beta-arrestin complementation, luminescence; percent of 30 µM serotonin response | activation, % at 7.6 µM;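 active = activation above a run cutoff, the mean activation of all tested compounds plus 3 SD, cut at about 14% in these data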
ANO1 activ: activates or potentiates the mouse TMEM16A chloride channel. Q8BHY3. HEK293 TMEM16A/YFP-H148Q/I152L, iodide quench fluorescence; active compounds read low. B-score at 10 µM. actives 0.3% (n = 340,000);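 active = fluorescence-ratio B-score plate-corrected deviation score at least 3 library SD below zero, with starting fluorescence score within 5 deviations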;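 also: channel opened by trigger with iodide after compound preincubation; score built on the fluorescence ratio of max minus min over baseline; more negative score means more quench and so TMEM16A activation or potentiation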
TLR4 MyD88 comp: inhibitors of human TLR4-MyD88 binding. HeLa CL3-4 TLR4/MyD88 BLA complementation, FRET ratio. AID 861. actives 0.18% (n = 200,000). inhibition, % at 8.4 µM. O00206+Q99836; in the data active = inhibition above about 25%
TLR9-MyD88 inh: inhibitors of human TLR9-MyD88 binding | actives 0.21% (n = 340,000) | inhibition, % at 4.98 µM | CHO BLA complementation TLR9-MyD88, CCF4 FRET ratio;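 active = inhibition above the mean over all tested compounds plus 3 SD, cut at about 21% in these data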
TMEM16A inh: mouse TMEM16A channel inhibition, primary screen; Q8BHY3; HEK293 TMEM16A/YFP iodide influx fluorescence, ionomycin; normalized B-score (activity score, 25-100; higher = stronger inhibition) at 10 µM; actives 1.2% (n = 310,000);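 active = ratio plate-corrected score three or more library SD toward inhibition, starting fluorescence score within five deviations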;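 also: score derived from kinetic fluorescence span divided by baseline fluorescence per well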
OPRM1 ag: activates human mu opioid receptor in HTR2A counterscreen. U2OS OPRM1 beta-arrestin PathHunter, luminescence; DMSO 0%, DAMGO 9.3 µM 100%. shares compounds with HTR2A ag. activation, % at 9.3 µM. actives 5.3% (n = 2,300). AID 624380;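 active = mean activation above the mean of DMSO-only wells plus 3 SD, cut at about 0.5% in these data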
HTR2A ag conf: mouse HTR2A agonism confirmed | AID 624381 | CHO-K1 PathHunter beta-arrestin recruitment, luminescence; DMSO 0%, 30 µM serotonin 100% | shares compounds with HTR2A ag | activation, % at 7.6 µM | actives 19% (n = 2,300);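 active = mean activation across triplicates above the hit threshold derived in the original primary screen, cut at about 15% in these data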
Hits are given with their value; n = inactive; x = no result given.

SMILES	NOD2 RIPK2 PPI	HTR2A ag	ANO1 activ	TLR4 MyD88 comp	TLR9-MyD88 inh	TMEM16A inh	OPRM1 ag	HTR2A ag conf
CC(C)c1nc(SCC(=O)NCC2CCCO2)c2c(=O)n(C)c(=O)n(C)c2n1 (configuration not stated)	n	28	n	x	n	n	n	n
O=C(Nc1ccc(-c2nnc3n2CCCCC3)cc1)c1ccco1	n	n	n	n	n	n	x	x
CCN(CC)C1CCN(C(=O)c2cc(COc3ccc(-n4cncn4)cc3)on2)C1 (configuration not stated)	n	15.6	n	x	n	n	n	n
CC(=O)c1ccc2c(c1)N(CCCN1CCC(CCO)CC1)c1ccccc1S2	n	n	n	x	n	n	x	x
Cc1ccc(-c2noc(CCC(=O)NC3CCCC3)n2)cc1	n	n	n	x	n	n	x	x
O=C(CCNS(=O)(=O)c1ccccc1)N1CCN(C(c2ccccc2)c2ccccc2)CC1	n	n	n	x	n	n	x	x
O=C(C1CCC1)N1CCc2cc(S(=O)(=O)NCCN3CCN(c4ccccc4F)CC3)ccc21	n	15	n	n	n	n	n	54
O=C(N/N=C/c1c(O)n(Cc2ccccc2)c(=O)c2ccccc12)c1cccnc1	n	n	n	n	n	n	x	x
CCc1ccc(NC(=O)CSc2nc3ccccc3c(=O)n2CCCN2CCC(C)CC2)cc1	n	48	n	n	n	n	n	20
O=C(Nc1ccc(S(=O)(=O)N2CCCCCC2)cc1)c1ccco1	n	15	n	n	n	n	n	n
OCC1(Cc2cccc(C(F)(F)F)c2)CCN(Cc2cc3ccccc3o2)CC1	n	24	n	n	n	n	n	64
Cc1cc(NC(=O)CSc2c3c(nc4ccccc24)CCC3)no1	n	15	n	n	n	n	n	n
COc1ccc(-c2cc3nc4n(c(=O)c3s2)CCC4)cc1	n	n	n	n	n	n	x	x
Cc1cc(NC(=O)CSCC(=O)Nc2nc3ccc(F)cc3s2)no1	n	n	n	x	n	x	x	x
COc1cc(C(C)=O)ccc1OCC(O)CN1CCN(c2ccccn2)CC1 (configuration not stated)	n	23	n	x	n	n	n	86
COc1c2occc2cc2ccc(=O)oc12	n	n	n	n	n	n	x	x
O=C(c1cc2c(s1)CCCC2)N1CCN(S(=O)(=O)c2ccccc2)CC1	n	n	n	x	n	n	x	x
COc1ccc(N2CCN(C(=O)COC(=O)/C=C/c3ccc(OC(F)F)cc3)CC2)cc1	n	n	n	x	n	n	x	x
COc1ccc2c3n(nc2c1)CCN=C3c1ccc(Cl)cc1	n	16.5	n	x	n	n	n	n
CCC(=O)c1ccc(OCC(O)CN2CCN(c3ccccn3)CC2)cc1 (configuration not stated)	n	29	n	x	n	n	n	100
O=C(Nc1ccc(Br)cc1C(=O)O)c1ccc2c(c1)C(=O)N(Cc1ccccc1)C2=O	n	15	n	x	n	n	n	n
COc1ccc(C2=Nc3ccc(C)cc3C(c3ccccc3)N2CC(=O)NN)cc1 (configuration not stated)	n	n	n	n	n	n	x	x
O=C(CCN1C(=O)/C(=C/c2ccc(Cl)cc2)SC1=S)NC1C=CS(=O)(=O)C1 (configuration not stated)	n	n	n	x	n	n	x	x
O=C(CSc1nnc(SCc2ccc(Cl)cc2)s1)N/N=C/c1ccc(Cl)cc1Cl	n	n	n	n	n	n	x	x
CC(O)/C=C/c1ccc2ccccc2n1 (configuration not stated)	n	19	n	n	n	n	n	n
COc1ccc(-c2nnc3n2CCCCC3)cc1OC	n	n	n	x	n	n	x	x
CCc1cc[n+](C(C(=S)Nc2cccc(C)c2)=C([O-])c2ccc(C)c([N+](=O)[O-])c2)cc1	n	15	n	x	n	x	n	n
